# Hits are enriched below; roughly 1.4% of the tested compounds scored in any of these assays.
# SSB-PriA inh: inhibitors of Klebsiella pneumoniae PriA binding to SSB C-terminal tail. AlphaScreen SSBct-PriA binding, biotinylated peptide. inhibition, % at 33 µM. actives 0.6% (n = 430,000). AID 1272365; in the data active = inhibition mostly above about 37%, no sharp cut-off; inactive = mostly below about 20%;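 also: plate controls were negative control peptide for no effect and reference peptide for full effect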
# PrPC TRFRET: cell surface PrPC inhibition, primary TR-FRET screen | TR-FRET read-out | inhibition, % at 13.8 µM | actives 0.43% (n = 370,000) | AID 720596; in the data active = inhibition above about 24%; also: 0% = median of the test wells and 100% = reference compound wells
# PrP 5UTR inh: inhibition of PrP 5' UTR reporter expression; cell-based PrP 5' UTR mRNA reporter, plate reader; inhibition, % (concentration not given with the values); actives 0.35% (n = 340,000); in the data active = inhibition above about 52%; also: 0 = median of the neutral control wells
# BH1578 lux ind: induces V. cholerae light production without autoinducers | V. cholerae BH1578 lux reporter, luminescence, 6 h | activation, % at 18.7 µM | actives 0.16% (n = 350,000) | AID 588436; in the data active = activation mostly above about 9.7%, no sharp cut-off
# FadD28 binding: inhibitors of Mycobacterium tuberculosis FadD28 bisubstrate binding; FadD28 bisubstrate probe binding, fluorescence polarization; inhibition, % at 12.5 µM; actives 0.22% (n = 360,000); AID 588549; in the data active = inhibition above about 8.5%, passing the limit was not always enough
# PrPC confirm: confirmation of inhibitors of cell surface human prion protein; shares compounds with PrPC TRFRET; cell surface PrPC level, TR-FRET; inhibition, % at 13.8 µM; actives 65% (n = 1,500); AID 743200; in the data active = inhibition above about 25%
# LD9 tox: kills or reduces viability of LD9 cells in PrPc counter-screen; shares compounds with PrPC TRFRET; LD9 cells cytotoxicity, luminescence viability; inhibition, % at 13.8 µM; actives 29% (n = 1,500); AID 743201; in the data active = inhibition above about 9.5%
# Starred values were filed as active, the others as inactive; i = inactive; nt = no result given.
SMILES,SSB-PriA inh,PrPC TRFRET,PrP 5UTR inh,BH1578 lux ind,FadD28 binding,PrPC confirm,LD9 tox
Cc1cc(C(=O)NCC(=O)O)c(C)o1,-11.4,-4.6,-17.9,i,-0.8,nt,nt
COc1ccc(S(=O)(=O)Nc2ccc(Cc3ccncc3)cc2)cc1OC,4.8,10.6,3.9,-0.3,nt,nt,nt
Cc1ccc(OCC(=O)NN=Cc2cn(Cc3ccccc3)c3ccccc23)cc1C,9.6,nt,nt,nt,nt,nt,nt
CN(Cc1ccccc1)C1(CNC(=O)CCC(F)(F)F)Cc2ccccc2C1,-5.0,25.5*,-16.4,-0.7,-1.6,14.9,-0.4
O=S(=O)(Nc1ccc(Nc2cc(-n3ccnc3)ncn2)cc1)c1ccc(C(F)(F)F)cc1,-20.0,nt,nt,nt,nt,nt,nt
CCC1(CC)Cc2ccccc2-c2nc(NN)[nH]c(=O)c21,-5.3,-0.5,-13.5,-0.3,-3.0,nt,nt
CCOC(=O)c1c(C)[nH]c(/C(C)=N/O)c1C,nt,7.0,-5.2,i,-1.7,nt,nt
CCOc1ccc(NS(=O)(=O)c2ccc(C(=O)NCC(c3ccco3)N3CCCCC3)cc2)cc1 (stereo unspecified),nt,-7.5,nt,-6.0,-4.5,nt,nt
O=C(O)CCn1nnc(-c2cccs2)n1,2.0,-0.5,-23.4,-0.2,0.7,nt,nt
Cc1cc(Cl)c(S(=O)(=O)N2CCCC2)cc1OCC(=O)NC1CCCCC1,-14.1,25.9*,-13.7,-1.9,-2.7,16.0,0.1
C=CCn1cc(/C=N/Nc2nc3ccccc3[nH]2)c2ccccc21,nt,27.2*,-55.5,-2.1,3.5,23.6,14.4*
CCCCCCCCN1C(=O)[C@@H](CC(=O)N2CCCC2)C[C@@]2(C(=O)OC)C1=C[C@H](C(C)C)O[C@@H]2C1CC1,nt,30.2*,nt,nt,nt,36.3*,-2.9
Cc1cccc(NC(=O)CSc2ncnc3sc(C)c(C)c23)n1,6.9,26.6*,-3.8,-3.6,-4.0,42.0*,-2.8
CC(C)C1Cc2ccccc2-c2[nH]c(=S)[nH]c(=O)c21 (stereo unspecified),0.6,75.1*,nt,i,0.3,94.1*,-5.1
CNC(=O)c1nnsc1S(=O)(=O)c1ccc(Cl)cc1,-13.3,24.7*,-2.2,-0.4,-0.8,-3.6,79.5*
O=S(=O)(Nc1ccc(Cc2ccncc2)cc1)c1ccc(Cl)c(Cl)c1,-5.9,31.0*,-2.4,-0.2,-2.4,32.1*,15.6*
CN(C(=O)c1ccc2nccnc2c1)c1ccccc1,-11.0,nt,nt,nt,nt,nt,nt
COc1ccc(C(N)c2csc(Nc3ncccn3)n2)cc1 (stereo unspecified),nt,36.2*,nt,-0.2,-0.1,17.8,-5.8
O=C(Nc1nc(-c2ccc3c(c2)OCCO3)cs1)c1sc2ccccc2c1Cl,0.0,nt,nt,nt,nt,nt,nt
Cc1ccc(C)c2sc(N(CCCn3ccnc3)C(=O)c3ccco3)nc12,-20.0,nt,nt,nt,nt,nt,nt
O=C(Cc1c[nH]c2ccccc12)NCCN1Cc2cc(Cl)ccc2OCC1=O,2.0,nt,nt,nt,nt,nt,nt
Cc1ccc(-n2c(SCC(=O)N3CC(=O)Nc4ccccc43)nc3ccccc3c2=O)cc1,-3.7,7.0,-15.3,0.7,-1.3,nt,nt
CC(=O)O[C@@H]1C=C[C@](C)(O)C[C@@H](C)CC=C[C@H]2[C@@H]3O[C@]3(C)[C@@H](C)[C@H]3[C@H](Cc4ccccc4)NC(=O)[C@@]312,-4.1,nt,nt,nt,nt,nt,nt
NC(=O)COC(=O)CSc1cccc2cccc(Cl)c12,7.5,39.5*,-14.9,-1.0,-2.0,51.7*,0.7
COc1ccc(Nc2nc(N3CCCC3)c3ccccc3n2)cc1,35.0*,24.5*,-8.0,i,-2.1,31.4*,23.8*
SMILES,SSB-PriA inh,PrPC TRFRET,PrP 5UTR inh,BH1578 lux ind,FadD28 binding,PrPC confirm,LD9 tox
O=C1C(=C(c2ccccc2)N2CCOCC2)Cc2ccccc21,nt,33.0*,nt,i,-3.3,4.0,98.3*
O=C(C1COc2ccccc2O1)N(CCCn1ccnc1)c1nc2ccc(F)cc2s1 (stereo unspecified),69.0,nt,nt,nt,nt,nt,nt
Cc1ccc(NC(=O)C(=O)NCc2cccnc2)cc1F,3.0,nt,nt,nt,nt,nt,nt
Cc1ccc(-n2c(C)cc(C(=O)CSc3nncs3)c2C)cc1,18.2,38.9*,-51.6,-6.2,-2.2,34.2*,1.5
O=S(c1ccc2ccccc2c1)c1cnns1 (stereo unspecified),-1.1,34.2*,3.0,i,0.8,6.0,76.3*
O=C(C1=C(O)C(=O)N(CCN2CCOCC2)C1c1cccc(F)c1)c1cc2ccccc2o1 (stereo unspecified),0.0,42.3*,-14.6,0.7,1.4,70.0*,-4.3
